The values below come from PubChem BioAssay AID686978 (National Center for Advancing Translational Sciences (NCATS), 2013).

Where “and” joins values, the source holds several entries; their conditions need not be identical. Equal entries are not always repeated. The whole screen tested about 420,000 compounds, of which about 64,000 (15%) were called active. Where a call stands in place of a potency, no number is given. Inconclusive results (about 27%) are left out. This excerpt belongs to a sample that is enriched for actives. Unmarked numbers belong to inactive results. Calls follow the shape of the dose curve; as a rule, active = well fitted inhibition curve with a large enough effect; inconclusive = small, poorly fitted or top-dose-only effect; inactive = flat fitted curve, though single readings scatter.
Potency is read from the fitted curve at half-maximal effect.

The nature of the experiment: qHTS for Inhibitors of human tyrosyl-DNA phosphodiesterase 1 (TDP1): qHTS in cells in absence of CPT. Also: nearly all actives have a fitted effect of over 55% in size. Particulars: DT40 Tdp1-/- hTDP1 cells, no CPT, ATP luminescence, 48 h; series mostly up to 46.2 µM. The method, boiled down: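 Growth kinetics read by CellTiter-Glo luminescence after ≥48 hr at 37 °C. Cells: DT40 Tdp1-/- stably carrying human TDP1, 400 per well, compound exposure in the absence of CPT (DMSO vehicle).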
For the compound `CC(C)(c1ccc(OC[C@@H]2CO2)cc1)c1ccc(OC[C@H]2CO2)cc1`, the Potency is 11.9 µM (active).

Regarding `COc1ccc(NC(=O)c2cn(CCC#N)nc2-c2ccc([N+](=O)[O-])cc2)cc1`, the Potency result was “inactive”.

Turning to `O=C(Nc1ccc(Cl)cc1C(=O)c1ccccc1)c1cc(Cl)cc(Cl)c1`, the Potency result is “inactive”.

In the case of `CC(C)c1ccc(-n2c(O)c(/C=N/N3CCOCC3)c(=O)[nH]c2=S)cc1`, the Potency result was “inactive”.

As for `CCNc1nc2[nH]c(=O)c3c(c2s1)OC(N)=C(C#N)C3c1cccs1` (stereo not given), the Potency entry was “inactive”.

As to `O=C(O)CCn1cc(C=C2C(=O)NC(=S)NC2=O)c(-c2cccc(Br)c2)n1`, the Potency entry was “inactive”.

Consider `Cc1c(C(=O)O)cccc1-n1c(C)cc(/C=C2\C(=O)NC(=O)N(c3ccc4c(c3)OCO4)C2=O)c1C`, for which the Potency result was “inactive”.

On to `O=C(O)c1cc[c]([Sb](=[O])([OH])[OH])cc1[N+](=O)[O-]`, for which the Potency result is “inactive”.

Take `CCOC(=O)c1ccc(N2C(=O)c3[nH]nc(-c4ccccc4)c3C2c2ccc(C(C)C)cc2)cc1` (stereo not given): the Potency was 25.9 µM (active).

On to `CN(C)C(=O)NC(O)C(Cl)(Cl)Cl` (stereo not given), for which the Potency entry is “inactive”.

Take `CC(=CCOc1ccc2ccc(=O)oc2c1)C1=CC(=O)C(C)(C)O1`: the Potency is 3.26 µM (active).

Consider `CC(=O)N1CN2CN(C(C)=O)CC(C(=O)c3ccc(Br)cc3)(C2)C1`, for which the Potency entry is “inactive”.

Regarding `COc1ccccc1C(=O)N[C@@H]1c2ccccc2C2(CCN(Cc3nc(C(C)C)cs3)CC2)[C@H]1O`, the Potency was 1.64 µM (active).

Consider `CN(C(=O)CSc1nc2ccc(NC(=O)COc3ccccc3)cc2s1)c1ccccc1`, for which the Potency is 11.6 µM (active).

As to `O=C(CSC1c2ccccc2-c2ccccc21)N/N=C/c1ccccc1`, the Potency entry is “inactive”.

For `CC=C(C)C(=O)OC1CCN2CC=C(COC(=O)C(O)(C(C)OC)C(C)(C)O)C12` (stereo not given), the Potency result is “inactive”.

On to `Nc1ccc(Cc2ccc(N)c(Cl)c2)cc1Cl`, for which the Potency entry was “inactive”.

Turning to `COc1ccc(CCn2c(O)c(C=NCCCn3ccnc3)c(=O)[nH]c2=O)cc1OC`, the Potency result is “inactive”.

For the compound `O=C(c1cc2nc(-c3ccccc3)cc(-c3ccccc3)n2n1)N1CCC2(CC1)OCCO2`, the Potency is 23.1 µM (active).

As to `O=[N+]([O-])c1cnc2ccc3ccccc3c2c1`, the Potency entry was “inactive”.

Take `CCCCCn1c(=O)c(C(=O)NCc2ccccc2)c(O)c2ccccc21`: the Potency was 6.51 µM (active).

`Clc1cccc(Cl)c1Cl`: the Potency result is “inactive”.

`Cc1ncsc1CCCl`: the Potency entry was “inactive”.

Regarding `Cc1cccc(OP(=O)(Oc2cccc(C)c2)OC(c2ccccc2)C(F)(F)F)c1` (stereo not given), the Potency is 16.4 µM (active).

Take `COc1c(O)ccc2c1-c1c3c(cc4c1C(C2)N(C)CC4)OCO3` (stereo not given): the Potency entry is “inactive”.

Regarding `O=c1oc2ccccc2c(O)c1C(c1ccccc1O)c1c(O)c2ccccc2oc1=O`, the activity change, negative = growth inhibition is -17.6% [at 9.04 µM].

For `O=c1[nH]c(=S)n(C2CC2)c(O)c1/C=N/N1CCOCC1`, the Potency entry is “inactive”.

For `Cn1c(O)c(C=NCCCC(=O)O)c(=O)n(C)c1=O`, the Potency entry is “inactive”.

For `COc1ccc(CNCCc2ccc3c(c2)OCO3)c(OC)c1OC`, the Potency entry is “inactive”.

In the case of `c1ccc(C(CN2CCCCC2)c2ccccc2)cc1`, the Potency entry is “inactive”.

With `COC(=O)C1=C(c2ccc(C(C)=O)cc2)C[C@@H]2CC[C@H]1N2C(=O)NCCNC(C)=O`, the Potency result is “inactive”.

In the case of `Cc1ccc(-n2c(-c3ccc([N+](=O)[O-])cc3)nc3ccccc3c2=O)cc1`, the Potency is 8.2 µM (active).

Take `O=C(/C=C/c1cccs1)c1cc(Cl)ccc1OC(=O)N1CCOCC1`: the Potency is 16.4 µM (active).

Consider `COC(=O)CN(CCCl)P1(=O)OCCCN1CCCl` (stereo not given), for which the Potency entry was “inactive”.

`C=CCn1c(O)c(/C=N/N2CCOCC2)c(=O)[nH]c1=S`: the Potency result is “inactive”.

Consider `Clc1ccc([C@@H]2C[C@H]3CC[C@@H]2N3)cn1`, for which the Potency result was “inactive”.

Consider `NCC(O)c1ccc(O)cc1` (stereo not given), for which the Potency result is “inactive”.

For `Oc1cc2c(cc1CN1CCN(c3ccccc3)CC1)OCO2`, the Potency result is “inactive”.

In the case of `CCOP(=O)(OCC)C(NC(=O)NC)C(N)=O` (stereo not given), the Potency entry is “inactive”.

`CC(C)c1c(CN(C)C(C)Cc2ccccc2)n(C)n(-c2ccccc2)c1=O` (stereo not given): the Potency entry was “inactive”.

In the case of `CC1=CC(=Cc2sc3ccccc3[n+]2C)C=C(C)O1`, the Potency was 0.0164 µM (active).

Consider `C/C=C/CC1(CC)C(=O)NC(=S)NC1=O`, for which the Potency entry was “inactive”.

`CC(C)C(N)C(=O)OCCOCn1cnc2c(=O)[nH]c(N)nc21` (stereo not given): the Potency is 4.11 µM (active).

As for `CC[C@]1(O)C(=O)OCc2c1cc1n(c2=O)Cc2cc3ccccc3nc2-1`, the Potency is 0.0211 µM (active).

For the compound `C[C@]12CCCCC1=CC(=O)C1C2CC[C@@]2(C)C1C[C@@H](F)[C@@H]2O` (stereo not given in full), the Potency was 16.4 µM (active).

Regarding `COC(=O)[C@@]12C[C@@H](CC(=O)NCc3cccc(C(F)(F)F)c3)C(=O)N(Cc3ccco3)C1=CCC(C)(C)C2`, the Potency was 13 µM (active).

`Cc1ccc(P(=S)(c2ccc(C)o2)N2CCOCC2)o1`: the Potency entry is “inactive”.

Regarding `c1cc2c(cc1[C@H]1OC[C@H]3[C@@H]1CO[C@@H]3c1ccc3c(c1)OCO3)OCO2`, the Potency entry was “inactive”.

On to `Cc1cccc(-n2c(O)c(/C=N/N3CCOCC3)c(=O)[nH]c2=S)c1`, for which the Potency entry is “inactive”.

As for `CCN(CC)C(=O)Oc1ccc(NC(=O)N2CCOCC2)cc1`, the Potency entry is “inactive”.

As to `COc1ccc(-n2nnnc2C(c2cccc3ccccc23)N2CCC(n3c(=O)[nH]c4ccccc43)CC2)cc1` (stereo not given), the Potency was 16.4 µM (active).

For the compound `c1ccc(CCN2CCC3(CC2)OCCO3)cc1`, the Potency result was “inactive”.

Consider `CCOP(=S)(OCC)C(O)CCCCCn1c(=O)c(F)cn(C2CCCO2)c1=O` (stereo not given), for which the Potency result was “inactive”.

Consider `CCn1cc2nc(SCc3ccccc3Cl)n(CCc3ccccc3)c(=O)c2n1`, for which the Potency was 20.6 µM (active).

Take `c1ccc(Cc2nn3c(Cn4cnc5ccccc54)nnc3s2)cc1`: the Potency was 23.1 µM (active).

For `COC(=O)C1=C(c2c(C)noc2C)C[C@@H]2CC[C@H]1N2C(=O)NCc1ccc2c(c1)OCO2`, the Potency result is “inactive”.

`COc1cc2c(cc1OC)[C@@H]1C(=O)c3ccc(O)c(CC=C(C)C)c3OC1CO2` (stereo not given in full): the Potency result was “inactive”.

As for `COC(=O)C1=C(c2ccccc2)C[C@@H]2CC[C@H]1N2C(=O)NCc1ccco1`, the Potency entry is “inactive”.

Consider `O=C(N/N=C/c1c(O)n(C2CC2)c(=S)[nH]c1=O)c1ccccc1`, for which the Potency entry is “inactive”.

Regarding `c1ccc2sc(N3CCNCC3)nc2c1`, the Potency entry was “inactive”.

With `CN(C)P(=S)(Nc1ccccc1)C(Cl)(Cl)Cl` (stereo not given), the Potency result was “inactive”.

For the compound `O=C1CC(=O)N(Cc2ccccc2)C(=O)N1CCCCCCN1C(=O)CC(=O)N(Cc2ccccc2)C1=O`, the Potency result is “inactive”.

As to `Nc1ccc(C(=O)N/N=C2/CN3CCC2CC3)cc1`, the Potency entry is “inactive”.

With `CCc1ccc(N(CC)C(=O)CCn2cnc3onc(-c4ccc(F)cc4)c3c2=O)cc1`, the Potency is 13 µM (active).

As to `CN1CCN(Cc2ccccc2C(F)(F)F)CC1`, the Potency entry is “inactive”.

As for `COc1ccc(C2Oc3c(I)c(OC)cc(OC)c3CC2O)cc1OC` (stereo not given), the Potency entry was “inactive”.

For `CCCCCCCCCCCCn1ccc(=N)cc1`, the Potency is 0.411 µM (active).

With `CC1C2Cn3c(nc4ccccc43)C1N(C)O2` (stereo not given), the Potency result was “inactive”.

For `CC(CC(C#N)(c1ccccc1)c1ccccc1)N1CCCCC1` (stereo not given), the Potency entry was “inactive”.

`O=C1/C(=C\c2ccc3c(c2)OCO3)N2CCC1CC2`: the Potency entry is “inactive”.

For `Cc1nc2ccccn2c1P(=S)(N1CCCCC1)N1CCCCC1`, the Potency is 18.4 µM (active).

In the case of `CCCCC(=O)N/N=C/c1c(O)n(CCC2=CCCCC2)c(=O)[nH]c1=O`, the Potency is 25.9 µM (active).

As for `Cn1cc(C(=O)OCC(=O)N2CCCC2)c2ccccc21`, the Potency result is “inactive”.

Take `CC(=O)c1c(O)c(C)c(O)c(Cc2c(O)c3c(c(C(=O)/C=C/c4ccccc4)c2O)OC(C)(C)C=C3)c1O`: the Potency was 8.91 µM (active) and 19.8 µM (active) and 13.3 µM (active).

For the compound `C[C@]12CC[C@H](O)CC1=C([N+](=O)[O-])CC1C2CC[C@@]2(C)C1CC[C@@H]2O` (stereo not given in full), the Potency result is “inactive”.

For the compound `C[N+]1(C)CCOC(O)(c2ccc(-c3ccc(C4(O)C[N+](C)(C)CCO4)cc3)cc2)C1` (stereo not given), the Potency entry is “inactive”.

With `COc1ccc(Cn2c(O)c(/C=C3/C=CC=N3)c(=O)[nH]c2=O)cc1`, the Potency was 16.4 µM (active).

`CN1[C@@H]2CC[C@H]1CC(OC(=O)c1cc(Cl)cc(Cl)c1)C2` (stereo not given in full): the Potency was 13.3 µM (active) and 11.9 µM (active).

Turning to `CCN(CC)CCOC(=O)c1cc2cc(COC)ccc2o1`, the Potency result was “inactive”.

For `CN(C)CC1CCCCC1=O` (stereo not given), the Potency was 13 µM (active).

Turning to `CCOP(=O)(OCC)C(Nc1cccc(C)c1)c1ccc(F)cc1` (stereo not given), the Potency was 16.4 µM (active).

Regarding `Cc1cc(OCc2cc(C(=O)O)oc2C)c2c3c(c(=O)oc2c1)CCCC3`, the Potency entry is “inactive”.

Consider `O=C(Nc1cccc(OC(=O)N2CCCCC2)c1)N1CCOCC1`, for which the Potency was 5.8 µM (active).

`CC(=NCC1CCCO1)c1c(O)n(-c2ccccc2)c(=O)[nH]c1=O` (stereo not given): the Potency result was “inactive”.

`CCOC(=O)C(O)(c1ccc(N)c(OC)c1)C(F)(F)F` (stereo not given): the Potency entry was “inactive”.

Regarding `COC(=O)C1=C(c2ccc(F)cc2F)C[C@@H]2CC[C@H]1N2C(=O)NC1CC1`, the Potency result was “inactive”.

`NS(=O)(=O)c1ccc(CCNC(=O)c2ccc(Cl)c(S(=O)(=O)N3CCCCCC3)c2)cc1`: the Potency was 23.1 µM (active).

Take `CC(=O)OC1C2(CC3N4C(=O)C5(CO)SSC4(CC31O)C(=O)N5C)OC(C)C(C)(C)C2=O` (stereo not given): the Potency is 0.164 µM (active).

For `ClCCN(CCCl)c1ccc(C=Nc2ccc(/C=C/c3ccnc4ccccc34)cc2)cc1`, the Potency was 11.2 µM (active).

With `O=C1NC(=O)C(Cc2ccccc2)C(=O)N1`, the Potency entry is “inactive”.

For `COc1ccc(NC(=O)N2CCC3(CC2)OCCO3)c(OC)c1`, the Potency entry was “inactive”.

As for `O=C(NCC1=C(c2ccc3ccccc3c2)C[C@@H]2CC[C@H]1N2Cc1ccco1)c1cccs1`, the Potency is 23.1 µM (active).

With `CCCN(C/C=C/I)C1CCc2ccc(O)cc2C1` (stereo not given), the Potency is 20.6 µM (active).

Take `CCC(=O)OC(Cc1ccccc1)(c1ccccc1)C(C)CN(C)C` (stereo not given): the Potency entry was “inactive”.

As for `Fc1cccc(F)c1CN1CCN(Cc2c(F)cccc2F)CC1`, the Potency result is “inactive”.
